# From PubChem BioAssay (EPA / NIEHS)
# Results filed as inconclusive are left out. Activity calls are given as the source filed them. Rule for the calls: active = hit-call score of the fitted dose curve at least 0.9, where 1 is the maximum; inconclusive = response in the unintended direction; inactive = score below 0.9.
# Key:
# [1] = ACEA_ER_AUC_viability: ACEA Biosciences xCELLigence Real-Time Cell Analysis on Estrogen Receptor Agonism for Viability (AID 2283782);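 note: hit means loss of impedance signal meaning reduced cell growth or viability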
# Method in brief: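 Continuous-exposure impedance cell analysis uses T-47D cells in charcoal-stripped serum, eight 1:4 dilutions topping at 100 uM final, biological duplicate. Area under the growth curve at 80 h is fitted against DMSO baseline.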
# AR (gene 367) [2] = target: AR (gene 367) (UniProt P10275); assay: ACEA_AR_agonist_80hr: ACEA Biosciences xCELLigence Real-Time Cell Analysis on Androgen Receptor Agonism for Proliferation (AID 2283783);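 note: hits increase impedance growth signal above DMSO baseline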
# Method in brief: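 Real-time cell-growth kinetics were recorded by electrode impedance in 22Rv1 cells exposed to test chemicals up to 100 uM final; the 80 h timepoint served as the readout, fitted upward relative to DMSO controls, in biological duplicate.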
# AR (gene 367) [3] = target: AR (gene 367) (UniProt P10275); assay: ACEA_AR_antagonist_80hr: ACEA Biosciences xCELLigence Real-Time Cell Analysis on Androgen Receptor Antagonism for Proliferation (AID 2283787);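 note: 22Rv1 human prostate cancer cells with growth followed by electrical impedance; hits lower the impedance growth signal relative to DMSO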
# Method in brief: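 Using 22Rv1 cells held in assay medium, we dosed compounds (100 uM maximum final, 1:4 serial, eight points, 0.5% DMSO at top) and recorded cell-electrode impedance; the 80 hr timepoint was analyzed against DMSO.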
# [4] = STM_H9_NormalizedViability: Cytotoxicity Assessment at 120 hours in the Stemina devTOX quickPredict H9 human embryonic stem cell (hESC)-based Assay (AID 2283784)
# Method in brief: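 CellTiter-Fluor RFU, background-subtracted, expressed relative to 0.1% DMSO neutral control by plate. Pluripotent H9 cells; treatment with daily re-dosing. Plates carried 1uM methotrexate (positive) and 5 nM methotrexate (negative) references.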
# [5] = system: turtle Estrogen Receptor (ESR1), gene 101933533; assay: ATG_trERa_XSP1: Attagene TRANS-FACTORIAL Multi-Species (XSP1) HepG2 Assay for turtle Estrogen Receptor (ESR1) (AID 2283781)
# Description: ATG_XSP1_multi-species_TRANS is a cell-based, multiplexed assay created by modifying the existing Attagene TRANS-FACTORIAL system to include a panel of nuclear receptors from some or all the following species: human (Homo sapiens), mouse (Mus musculus), frog (Xenopus laevis), zebrafish (Danio rerio), chicken (Gallus gallus), and turtle (Chrysemys picta). The ECOTOX-FACTORIAL format uses HepG2, a human liver cell line, with measurements taken at 24 hours after chemical dosing in a 24-well plate. Xsp1 included 3 nM 6-alpha-fluorotestosterone to partially stimulate the androgen receptor.ATG_trERa_XSP1 is one of 29 assay components measured or calculated from the ATG_XSP1_multi-species_TRANS assay. It is designed to make measurements of mRNA induction, a form of inducible reporter, as detected with fluorescence intensity signals by Reverse transcription polymerase chain reaction (RT-PCR) and Capillary electrophoresis technology.The assay endpoint ATG_trERa_XSP1 was analyzed in the positive analysis fitting direction relative to DMSO as the negative control and baseline of activity. Using a type of inducible reporter, measures of mRNA for gain-of-signal activity can be used to understand the reporter gene at the transcription factor-level as they relate to the gene ER. Furthermore, this assay endpoint can be referred to as a primary readout, because this assay has produced multiple assay endpoints where this one serves a reporter gene function. […]
# Human liver HepG2 cells are transiently transfected with multiple reporter transcription units (MRTUs) in 6-well plates using FuGene 6 reagent (Roche; 3 ml FuGene/1 mg DNA). […] A major difference between the CIS and TRANS system is that in CIS activities of endogenous TFs are measured, whereas the TRANS assay evaluates changes in activities of exogenous, chimeric NR-Gal4 proteins. […] The fragments were purified using Qiaquick PCR columns (Qiagen), analyzed on an ABI 3130xL genetic analyzer (Applied Biosystems) with peak positions identified by using a set of X-rhodamine (ROX)-labeled MapMarker1000 molecular weight standards (BioVentures). […]
# [6] = target: Estrogen receptor beta (Homo sapiens) (UniProt Q92731); assay: ATG_hERb_XSP1: Attagene TRANS-FACTORIAL Multi-Species (XSP1) HepG2 Assay for human Estrogen Receptor (ESR2) (AID 2283788)
# Method in brief: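 Multiplexed trans-activation in transfected HepG2: ERβ-Gal4 reporter transcripts after 24 h treatment, detected by RT-PCR plus capillary electrophoresis.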
# [7] = ATG_M_06_XSP1: Attagene TRANS-FACTORIAL Multi-Species (XSP1) HepG2 Assay for M06 Transcription Factor (Internal Marker) (AID 2283790)
# Method in brief: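 This background-control readout tracks M06 reporter mRNA, measured by RT-PCR and capillary electrophoresis. HepG2 cells transiently carrying the GAL4-UAS reporter panel were dosed for 24 h with 3 nM 6-alpha-fluorotestosterone added for partial AR stimulation; increases were scored relative to DMSO.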
# [8] = ATG_M_61_XSP1: Attagene TRANS-FACTORIAL Multi-Species (XSP1) HepG2 Assay for M61 Transcription Factor (Internal Marker) (AID 2283797)
# Method in brief: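 Background-control readout: reporter transcripts measured by RT-PCR and capillary electrophoresis 24 h after dosing transiently transfected HepG2 multi-reporter cells, with 3 nM 6-alpha-fluorotestosterone present. Fitted in the positive direction relative to DMSO.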
# [9] = system: turtle Androgen Receptor (AR), gene 101947425; assay: ATG_trAR_XSP1: Attagene TRANS-FACTORIAL Multi-Species (XSP1) HepG2 Assay for turtle Androgen Receptor (AR) (AID 2283786)
# Method in brief: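 Partial androgen stimulation is provided by 3 nM 6-alpha-fluorotestosterone in a multi-species trans-factorial panel expressing a turtle AR–GAL4 fusion in HepG2. After 24 h, reporter mRNA is measured by RT-PCR and capillary electrophoresis and fitted upward against DMSO.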
# [10] = target: GAL4 Transcription Factor (Internal Marker), GAL4 (gene 855828) (UniProt P04386); assay: ATG_GAL4_XSP1: Attagene TRANS-FACTORIAL Multi-Species (XSP1) HepG2 Assay for GAL4 Transcription Factor (Internal Marker) (AID 2283789)
# Method in brief: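 This background-control endpoint measures GAL4-driven reporter mRNA via RT-PCR and capillary electrophoresis of labelled fragments. Transiently transfected HepG2 cells were treated 24 h, with 3 nM 6-alpha-fluorotestosterone included, and gain-of-signal was fitted against DMSO.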
# Sequence of Estrogen receptor beta (Homo sapiens) (Q92731 whole entry, looked up, the tested form may be a part): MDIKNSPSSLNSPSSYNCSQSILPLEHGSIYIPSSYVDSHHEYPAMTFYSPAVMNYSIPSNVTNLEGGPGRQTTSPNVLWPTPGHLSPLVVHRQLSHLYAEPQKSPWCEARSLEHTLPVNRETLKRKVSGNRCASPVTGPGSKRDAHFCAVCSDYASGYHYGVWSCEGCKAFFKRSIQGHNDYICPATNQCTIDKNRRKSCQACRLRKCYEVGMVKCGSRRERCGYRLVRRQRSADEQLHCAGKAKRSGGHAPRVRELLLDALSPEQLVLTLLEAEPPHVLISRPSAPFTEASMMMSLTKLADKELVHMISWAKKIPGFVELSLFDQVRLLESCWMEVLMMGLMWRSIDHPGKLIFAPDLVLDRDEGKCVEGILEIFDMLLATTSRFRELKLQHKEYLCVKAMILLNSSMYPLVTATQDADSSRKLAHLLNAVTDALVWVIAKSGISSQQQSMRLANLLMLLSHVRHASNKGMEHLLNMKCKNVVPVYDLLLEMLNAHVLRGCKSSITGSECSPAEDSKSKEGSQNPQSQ
# Sequence of AR (gene 367) (P10275 whole entry, looked up): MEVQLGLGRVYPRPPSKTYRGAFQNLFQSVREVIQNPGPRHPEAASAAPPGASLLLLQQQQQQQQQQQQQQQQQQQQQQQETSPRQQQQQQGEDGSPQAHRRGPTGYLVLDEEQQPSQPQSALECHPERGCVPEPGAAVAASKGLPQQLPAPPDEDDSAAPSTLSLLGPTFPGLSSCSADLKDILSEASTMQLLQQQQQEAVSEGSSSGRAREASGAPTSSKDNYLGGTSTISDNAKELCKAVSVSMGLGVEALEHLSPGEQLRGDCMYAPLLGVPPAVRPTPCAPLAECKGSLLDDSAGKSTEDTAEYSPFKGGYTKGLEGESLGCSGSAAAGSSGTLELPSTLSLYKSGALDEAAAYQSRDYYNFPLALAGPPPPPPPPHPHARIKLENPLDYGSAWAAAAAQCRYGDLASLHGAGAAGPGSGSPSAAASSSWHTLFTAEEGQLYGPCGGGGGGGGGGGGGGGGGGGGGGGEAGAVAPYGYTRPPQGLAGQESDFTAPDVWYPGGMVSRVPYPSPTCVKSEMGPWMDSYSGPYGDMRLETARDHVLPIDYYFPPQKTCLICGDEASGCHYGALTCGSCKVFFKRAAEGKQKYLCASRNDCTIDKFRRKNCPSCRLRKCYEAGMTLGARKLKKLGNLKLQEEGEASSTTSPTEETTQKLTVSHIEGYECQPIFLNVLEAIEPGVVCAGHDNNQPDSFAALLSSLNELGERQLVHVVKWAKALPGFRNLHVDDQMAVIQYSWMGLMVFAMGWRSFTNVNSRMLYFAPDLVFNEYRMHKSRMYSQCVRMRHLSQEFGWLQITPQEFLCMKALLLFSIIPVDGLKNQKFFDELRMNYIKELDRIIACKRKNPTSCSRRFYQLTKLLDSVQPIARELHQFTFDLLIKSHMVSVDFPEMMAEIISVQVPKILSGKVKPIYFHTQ
# Sequence of GAL4 Transcription Factor (Internal Marker), GAL4 (gene 855828) (P04386 whole entry, looked up, the tested form may be a part): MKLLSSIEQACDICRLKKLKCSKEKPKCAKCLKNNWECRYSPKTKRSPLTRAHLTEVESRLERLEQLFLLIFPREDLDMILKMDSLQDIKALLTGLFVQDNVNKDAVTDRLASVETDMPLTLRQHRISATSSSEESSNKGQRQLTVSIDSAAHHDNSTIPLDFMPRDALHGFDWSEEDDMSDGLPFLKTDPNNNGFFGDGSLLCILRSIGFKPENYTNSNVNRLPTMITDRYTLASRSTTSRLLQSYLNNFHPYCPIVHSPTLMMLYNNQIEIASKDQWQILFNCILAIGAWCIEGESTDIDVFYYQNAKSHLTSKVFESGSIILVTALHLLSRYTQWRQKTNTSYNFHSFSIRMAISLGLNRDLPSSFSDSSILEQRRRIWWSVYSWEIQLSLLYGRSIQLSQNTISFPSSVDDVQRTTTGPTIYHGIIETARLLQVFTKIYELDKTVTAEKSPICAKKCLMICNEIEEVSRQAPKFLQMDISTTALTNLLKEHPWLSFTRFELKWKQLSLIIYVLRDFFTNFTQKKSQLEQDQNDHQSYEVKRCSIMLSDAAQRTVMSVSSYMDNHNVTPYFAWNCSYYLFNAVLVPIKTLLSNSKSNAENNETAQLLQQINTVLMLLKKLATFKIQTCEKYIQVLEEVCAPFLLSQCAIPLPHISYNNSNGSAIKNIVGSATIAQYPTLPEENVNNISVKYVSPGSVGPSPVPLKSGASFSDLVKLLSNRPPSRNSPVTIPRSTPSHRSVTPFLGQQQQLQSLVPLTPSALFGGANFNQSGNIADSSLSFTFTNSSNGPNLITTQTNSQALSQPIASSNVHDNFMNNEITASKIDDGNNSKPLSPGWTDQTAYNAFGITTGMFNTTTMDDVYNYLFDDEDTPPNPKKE
smiles,measurement,setting,value
Nc1nc(N)nc(NC2CC2)n1,outcome,[1],inactive
COP(=O)(OC)SCn1c(=O)oc2cc(Cl)cnc21,AC50,[1],76.2 µM (active)
same,outcome,AR (gene 367) [2],inactive
same,AC50,AR (gene 367) [3],21.7 µM (active)
C=C(C)[C@H]1Cc2c(ccc3c2O[C@@H]2COc4cc(OC)c(OC)cc4[C@@H]2C3=O)O1,outcome,[1],inactive
same,outcome,AR (gene 367) [2],inactive
same,AC50,[4],0.515 µM (active)
same,AC50,AR (gene 367) [3],1.54 µM (active)
CCOP(=S)(OCC)Oc1ccc2c(C)c(Cl)c(=O)oc2c1,outcome,[5],inactive
same,outcome,[6],inactive
same,outcome,[7],inactive
same,outcome,[8],inactive
COP(=O)(OC)C(O)C(Cl)(Cl)Cl (configuration not stated),AC50,[1],76.5 µM (active)
CCc1cccc(C)c1N(C(=O)CCl)C(C)COC (configuration not stated),AC50,[5],17.4 µM (active)
same,outcome,[1],inactive
same,AC50,[6],4.14 µM (active)
same,outcome,[7],inactive
same,outcome,[8],inactive
COP(=O)(OC)OC(Br)C(Cl)(Cl)Br (configuration not stated),AC50,[1],30.7 µM (active)
same,outcome,AR (gene 367) [2],inactive
same,AC50,AR (gene 367) [3],69.5 µM (active)
CCCSP(=O)(OCC)Oc1ccc(Br)cc1Cl (configuration not stated),AC50,[1],38.6 µM (active)
COP(=O)(NC(C)=O)SC (configuration not stated),outcome,[1],inactive
CC1=NNC(=O)N(/N=C/c2cccnc2)C1,outcome,[1],inactive
same,outcome,[4],inactive
O=c1ccc(=O)[nH][nH]1,outcome,[1],inactive
CCCCSP(=O)(SCCCC)SCCCC,AC50,[1],71.4 µM (active)
Cc1cc(C2CC2)nc(Nc2ccccc2)n1,AC50,[1],77.3 µM (active)
S=C1NCCN1,outcome,[1],inactive
CCOC(=O)CC(SP(=O)(OC)OC)C(=O)OCC (configuration not stated),outcome,[1],inactive
CNC(=O)ON=C(SC)C(=O)N(C)C,AC50,[1],65.5 µM (active)
same,outcome,AR (gene 367) [2],inactive
same,outcome,AR (gene 367) [3],inactive
CC[C@H](C)[C@H]1O[C@]2(C=C[C@@H]1C)C[C@@H]1C[C@@H](C/C=C(\C)[C@@H](O[C@H]3C[C@H](OC)[C@@H](O[C@H]4C[C@H](OC)[C@@H](NC)[C@H](C)O4)[C@H](C)O3)[C@@H](C)/C=C/C=C3\CO[C@@H]4[C@H](O)C(C)=C[C@@H](C(=O)O1)[C@]34O)O2,AC50,[1],1.82 µM (active)
CC(C1CC1)C(O)(Cn1cncn1)c1ccc(Cl)cc1 (configuration not stated),outcome,[1],inactive
same,outcome,[4],inactive
CCC(CC)Nc1c([N+](=O)[O-])cc(C)c(C)c1[N+](=O)[O-],AC50,[1],76.8 µM (active)
CCOP(=S)(OCC)OC(Cl)C(Cl)(Cl)Cl (configuration not stated),AC50,[1],76.4 µM (active)
O=C(O)c1cc(Oc2ccc(C(F)(F)F)cc2Cl)ccc1[N+](=O)[O-],outcome,[1],inactive
CN(C)NC(=O)CCC(=O)O,outcome,[1],inactive
CNC(=O)ON=C(C)SC,outcome,[1],inactive
CC(=NC#N)N(C)Cc1ccc(Cl)nc1,outcome,[1],inactive
CCOP(=O)(OCC)Oc1cc(C)nc(C(C)C)n1,outcome,[1],inactive
CCOP(=S)(OCC)Oc1ccc([N+](=O)[O-])cc1,outcome,[1],inactive
C#CC(C)(C)NC(=O)c1cc(Cl)cc(Cl)c1,AC50,[5],64.3 µM (active)
same,outcome,[9],inactive
same,outcome,[7],inactive
same,outcome,[8],inactive
CNC(=O)Oc1cccc2c1OC(C)(C)O2,outcome,[1],inactive
COc1cccc(C(=O)NN(C(=O)c2cc(C)cc(C)c2)C(C)(C)C)c1C,outcome,[1],inactive
CCOP(=S)(Oc1cnc(C(C)(C)C)nc1)OC(C)C (configuration not stated),AC50,[1],81.4 µM (active)
C[Si](Cn1cncn1)(c1ccc(F)cc1)c1ccc(F)cc1,AC50,[1],76.2 µM (active)
same,AC50,[4],80.6 µM (active)
C#CCC1=C(C)C(OC(=O)C2C(C=C(C)C)C2(C)C)CC1=O (configuration not stated),outcome,[6],inactive
same,outcome,[7],inactive
same,outcome,[8],inactive
CCCOCC(=Nc1ccc(Cl)cc1C(F)(F)F)n1ccnc1,outcome,[10],inactive
